# GALK inh: galactokinase (human) inhibition; Purified GALK, Kinase-Glo residual ATP luminescence; 270,000 compounds, 0.007% hits; P51570; AID 1868; Potency, µM (doses to about 57.5 µM), hits mostly inhibitors
#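 The enzyme phosphorylates galactose (100 uM) using ATP (35 uM); inhibition is detected as higher residual ATP, quantified by bioluminescence after 1 h reaction at room temperature, pH 8.0.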
# GAA glycogen: inhibitors or activators of human alpha-glucosidase glycogen cleavage; recombinant GAA, glycogen substrate, Amplex Red glucose oxidase fluorescence; 300,000 compounds, 0.38% hits; Potency, µM (highest dose often 76.4 µM), actives largely listed as inhibitors;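 further: the screen sought inhibitors and activators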
#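 Natural-substrate format: glycogen cleavage by 4 nM human enzyme, glucose read by Amplex Red coupling (Ex 573, Em 610 nm). Normalized to enzyme and no-enzyme controls.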
# PKM2 act: PKM2 (human) enzyme activation | 260,000 compounds, 0.34% hits | purified PKM2, Kinase-Glo ATP luminescence, activation; response scale: 0% is enzyme alone, no compound | AID 1631 | P14618 | Potency, µM (titrated, usually from 57.5 µM), most hits filed as activators; further: nearly all actives have a fitted effect of over 55% in size
# Target sequence (P14618 whole entry, looked up): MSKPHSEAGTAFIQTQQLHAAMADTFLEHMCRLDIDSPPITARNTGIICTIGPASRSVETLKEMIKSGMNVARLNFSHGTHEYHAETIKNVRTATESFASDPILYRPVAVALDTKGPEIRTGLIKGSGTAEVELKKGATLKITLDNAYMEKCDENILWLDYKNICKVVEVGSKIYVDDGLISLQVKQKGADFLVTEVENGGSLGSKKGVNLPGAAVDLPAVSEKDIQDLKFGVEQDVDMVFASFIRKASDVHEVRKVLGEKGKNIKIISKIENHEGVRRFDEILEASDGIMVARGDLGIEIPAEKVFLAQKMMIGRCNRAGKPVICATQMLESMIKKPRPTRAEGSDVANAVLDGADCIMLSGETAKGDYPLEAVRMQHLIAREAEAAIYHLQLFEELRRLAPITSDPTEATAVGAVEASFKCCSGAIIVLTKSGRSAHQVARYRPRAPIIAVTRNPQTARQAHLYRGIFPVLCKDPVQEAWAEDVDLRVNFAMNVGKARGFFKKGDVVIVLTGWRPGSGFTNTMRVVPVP
#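 Purified hPK-M2 (>95% pure) converted ADP (0.1 mM final) to ATP with 0.5 mM PEP in 50 mM imidazole pH7.2, KCl, MgCl2, Tween 20, BSA; 1 h at room temperature. ATP detected by Kinase-Glo luminescence.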
# GAA inh: blocks human lysosomal alpha-glucosidase; 200,000 compounds, 0.005% hits; purified human GAA, 4-MU-alpha-glucoside fluorescence; Potency, µM (highest dose often 76.9 µM), usual class: inhibitors
#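 Compounds are titrated up to 77 uM against 4 nM human enzyme. Substrate 4-methylumbelliferyl-alpha-D-pyranoside (400 uM) reacts 20 min at room temperature in pH 5.0 buffer; liberated 4-methylumbelliferone is read at 440 nm.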
# GAA spleen mod: inhibits or activates alpha-glucosidase in human spleen homogenate; 240,000 compounds, 0.006% hits; AID 2112; human spleen homogenate, 4-MU-alpha-glucoside fluorescence; Potency, µM (series often up to 79.9 µM), usual class: inhibitors; P10253
#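 Enzyme source: human spleen homogenate, 1 ug/well. Buffer 50 mM citric acid/K phosphate pH 5.0, 0.01% Tween-20. 4-MU-alpha-glucoside 1 mM; 37 C x 40 min; NaOH/glycine stop; fluorescence.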
# Numbers stand for hits; . = inactive; ? = inconclusive; / = not tested or not shown; [ ] = another dose, or the depositor's remark. This is a sample that favours compounds with a hit; in the whole collection about 0.63% have one here. The call rests on the fitted dose curve; in most records, active means well fitted curve in the direction sought with a large enough effect; inconclusive means small, poorly fitted or top-dose-only effect, or another doubt; inactive means no such curve, though single readings can be large; an effect the other way counts as inactive or inconclusive.
SMILES,GALK inh,GAA glycogen,PKM2 act,GAA inh,GAA spleen mod
Oc1ccc(-c2nc3ccccn3c2NCc2ccc3c(c2)OCO3)cc1,.,35.5µM,.,.,.
O=S(=O)(c1ccccc1)c1ccc(NCc2ccco2)cc1,.,.,32µM,?,.
Cc1cccc(CNC(=O)CCCn2c(=O)c3cccn3c3ccc(F)cc32)c1,/,.,/,/,/
Cc1ccc(OCCn2cc(/C(N)=N/O)c3ccccc32)cc1C,.,40µM,.,.,.
CC(=O)NCCc1ccc(O)c(O)c1,/,/,/,/,.
N#Cc1nc(Cc2ccccc2)oc1NCc1ccccc1,.,50µM,.,.,.
COc1ccc2c(/C=N/NS(=O)(=O)c3ccc(C)cc3)c[nH]c2c1,.,8.91µM,.,/,.
COc1cccc(C2=Nn3c(nnc3-c3ccccc3OC)SC2)c1,/,/,/,/,.
CCCCn1c(C2CC(=O)N(c3ccc(OCC)cc3)C2)nc2ccccc21 (centres undefined),/,.,/,/,/
CCOC(=O)CNc1c(-c2ccc(O)cc2)nc2ccccn12,.,35.2µM,.,.,.
Cc1ccc2c(c1)-c1nc(-c3ccc4c(c3)NC(=O)CO4)cc(-c3ccccc3)c1CO2,/,.,/,/,/
CCOC(=O)c1c(NC(=O)/C=C/c2ccc(C)o2)sc(C)c1C,.,.,.,.,.
Cc1ccc(Cn2ncc3c(N4CCCC4)ncnc32)cc1,.,.,12.6µM,.,.
COc1ccc(C(=O)c2cn(CC(=O)Nc3ccc4c(c3)OCCO4)c3ccc(OC)cc3c2=O)cc1,/,.,/,/,/
Cc1ccccc1Nc1c(-c2ccncc2)nc2ccc(Cl)cn12,.,?,.,.,.
Cc1ccc(CNc2oc(-c3cccs3)nc2C#N)cc1,.,22µM,.,?,.
O=C(Nc1ccc(Br)cc1F)N1CCC2(CC1)Oc1ccccc1C(=O)N2Cc1ccccc1F,/,.,/,/,/
COc1ccc(Cn2c(=O)[nH]c3cc(C(=O)N4CCN(Cc5ccccc5)CC4)ccc3c2=O)cc1,.,.,12.6µM,?,.
COc1ccc2oc(-c3ccc(C)c(NC(=O)c4ccc5c(c4)OCCO5)c3)nc2c1,/,.,/,/,/
CCOc1ccc(N2Nc3n[nH]c(N)c3N2)cc1,.,22µM,.,.,.
O=C1CCc2cc(S(=O)(=O)N3CCN(c4ccccc4F)CC3)ccc2N1,.,.,.,.,.
CCOc1ncccc1C(=O)NCCN1C(=O)S/C(=C/c2cccs2)C1=O,.,.,16µM,.,.
Cc1ccc(Nc2c(-c3ccsc3)nc3c(C)cccn23)cc1,/,11.2µM,/,/,/
CCOc1ccc(-c2csc(-c3c(N)c(C(=O)c4ccc5c(c4)OCO5)n4ccccc34)n2)cc1,/,.,/,/,/
Cc1cc([N+](=O)[O-])ccc1-c1ccc(C2Nc3ccccc3C(=O)N2O)o1 (centres undefined),.,?,14µM,.,.
SMILES,GALK inh,GAA glycogen,PKM2 act,GAA inh,GAA spleen mod
CCCSc1ccccc1C(=O)N1CCN(C(=O)c2ccco2)CC1,.,.,.,/,/
Fc1ccc(CSc2ncnc3ccccc23)cc1,.,.,25.1µM,.,.
Cc1cccc(OCCSc2nc3c([nH]2)c(=N)ncn3Cc2ccccc2)c1,.,.,.,.,.
Cn1c(N)c(S(=O)(=O)c2ccc(Br)cc2)c2nc3ccccc3nc21,.,.,25µM,?,.
CCN1CCN(Cc2nc3cc(NC(=O)c4cc(OC)c(OC)c(OC)c4)ccc3n2CC)CC1,/,.,/,/,/
O=C(/C=C/c1ccc(O)c(O)c1)NC(=O)c1ccccc1O,/,3.55µM,.,/,.
O=C1CC(Nc2ccc(N3CCOCC3)cc2)C(=O)N1c1ccccc1 (centres undefined),.,16µM,.,.,.
CCOC(=O)c1ccc(NC(=O)c2ccc3c(c2)NC(=O)c2ccccc2S3)cc1,/,.,/,/,/
Fc1ccc(/C=N/Nc2nccnc2Cl)cc1,.,.,.[11.5 µM],/,/
CCOc1ccc(-c2cnc(NCc3ccc(C(F)(F)F)cc3)n2C)cc1,/,32µM,/,/,/
CCOC(=O)c1c(OCC)[nH]c2c1cc(O)c1ccccc12,.,25µM,.,.,.
COc1ccc(Cn2c(=O)[nH]c3cc(C(=O)N4CCN(c5ccccc5OC)CC4)ccc3c2=O)cc1,.,.,.,/,/
